Assay outcomes as filed in PubChem.
Compounds with a hit are over-represented: about 12% of the library has one in this group of screens.
CHX counter: Cycloheximide Counterscreen for Small Molecule Inhibitors of Shiga Toxin. cell reporter, cycloheximide protein synthesis inhibition counterscreen. max response, %. actives 12% (n = 300,000); in the data active = max response mostly above about 13%, no sharp cut-off; inactive = mostly below about 14%; also: read at 38.3 µM for the half of the compounds with a filed dose
Lassa entry inh: qHTS for Inhibitors of binding or entry into cells for Lassa Virus | actives 1.2% (n = 300,000) | AID 540256, 2011 | Lassa virus pseudotype entry inhibition, cell reporter | Potency, µM (series often up to 37.9 µM), usual class: inhibitors; calls by dose curve; tested in HEK293 cells; also: nearly all actives have a fitted effect of over 50% in size
Shiga toxin inh: A qHTS for Small Molecule Inhibitors of Shiga Toxin; AID 2315, 2010; actives 9.2% (n = 290,000); Vero cells, Shiga toxin protein synthesis inhibition reporter; inhibition, % at 38.7 µM; in the data active = inhibition mostly above about 28%, no sharp cut-off; inactive = mostly below about 43%
Marburg entry inh: qHTS for inhibitors of binding or entry into cells for Marburg Virus | Marburg virus pseudotyped entry inhibition, cell reporter | Potency, µM (titrated, usually from 37.8 µM), usual class: inhibitors | actives 1.8% (n = 300,000) | AID 540276, 2011; calls by dose curve; tested in HEK293 cells
Each line names hits and unclear results; the compound was inactive in the other large screens.

COc1ccc(C(=O)CSc2nc(C)cc(=O)[nH]2)cc1	none
Cc1ccc(Sc2c(C(=O)NCc3ccccc3C)[nH]c3ccccc23)cc1	none (no result: CHX counter, Shiga toxin inh)
Cc1ccc(NC(=O)N2CCCC(c3ccccc3)C2)cc1 (configuration not stated)	CHX counter 22 (no result: Lassa entry inh, Marburg entry inh)
CCOC(=O)C(C)On1c(-c2ccccc2)nc2ccc([N+](=O)[O-])cc21 (configuration not stated)	CHX counter 35.1, Shiga toxin inh 50.1
O=C(c1ccccc1)c1ccc(OCC(O)CN2CCN(Cc3ccccc3)CC2)cc1 (configuration not stated)	Lassa entry inh inconclusive, Marburg entry inh 15µM
O=C(NCCn1cccn1)c1ccc(OC2CCN(CCc3ccccc3)CC2)cc1	CHX counter 14.2, Shiga toxin inh 28.7
COc1ccccc1NS(=O)(=O)c1cccc(C(=O)N2CCCCCCC2)c1	none (no result: CHX counter, Shiga toxin inh)
Cc1cc(C(=O)NCCC(c2ccccc2)c2ccccc2)c(C)o1	CHX counter 26, Marburg entry inh inconclusive
Cc1ccc(OCC(=O)Nc2ccc(F)cc2)c([N+](=O)[O-])n1	CHX counter 56.4, Shiga toxin inh active, Marburg entry inh inconclusive
COc1ccc(C(=O)N/N=C(/C)c2cccc(NC(=O)c3ccncc3)c2)cc1OC	none (no result: Lassa entry inh, Marburg entry inh)
Cc1nc2ccccn2c1C(=O)N/N=C/c1ccccc1	CHX counter 20 (no result: Lassa entry inh, Marburg entry inh)
COc1ccc(N2CC(NC(=O)c3ccc(OC(C)C)cc3)CC2=O)cc1 (configuration not stated)	none (no result: CHX counter, Shiga toxin inh, Marburg entry inh)
Cc1ccc(NC(=O)C(C)Sc2nc(-c3ccccc3)cc(=O)[nH]2)cc1 (configuration not stated)	none (no result: Lassa entry inh, Marburg entry inh)
COc1ccc2cc3cc(C(=O)N4CCN(c5cccc(C(F)(F)F)c5)CC4)sc3nc2c1	none (no result: CHX counter, Shiga toxin inh)
O=C1CC(c2ccccc2)CC(O)=C1C=Nc1ccccc1O (configuration not stated)	CHX counter 23.2 (no result: Lassa entry inh, Marburg entry inh)
O=C1c2ccccc2NC(c2ccco2)N1O (configuration not stated)	none
COCC(C)NS(=O)(=O)c1ccc(NC(=O)c2ccccn2)cc1 (configuration not stated)	CHX counter 11, Shiga toxin inh 31 (no result: Lassa entry inh, Marburg entry inh)
O=C(CSc1nncs1)NC(=O)NC1CCCC1	none (no result: Lassa entry inh, Marburg entry inh)
COc1ccc(OC)c(NC(=O)c2nc(SCc3ccc(F)cc3)ncc2Cl)c1	none (no result: CHX counter, Shiga toxin inh)
CCOc1cc(/C=C2\CCC/C(=C\c3cc(Cl)c(O)c(OCC)c3)C2=O)cc(Cl)c1O	CHX counter 22.7, Lassa entry inh 8.91µM, Marburg entry inh 11.2µM
COc1ccc(Cl)cc1CSc1n[nH]c(C)n1	none
Cc1cccc(Cn2cnc3c(oc4ccccc43)c2=O)c1	none (no result: CHX counter, Shiga toxin inh, Marburg entry inh)
O/N=C/C1=C(Cl)c2ccccc2CC1	Lassa entry inh inconclusive
Cc1cccc(OCCN2C(=O)c3ccccc3C2=O)c1	CHX counter 49, Shiga toxin inh 89 (no result: Lassa entry inh, Marburg entry inh)
Cc1cccc(Nc2nc(N)nc(CCl)n2)c1	CHX counter 61, Lassa entry inh inconclusive, Shiga toxin inh 77, Marburg entry inh inconclusive
CCOc1cc(/C=C2/C(=O)ON=C2C)ccc1O	none (no result: Lassa entry inh, Marburg entry inh)
CC(C)CCCCCCCCCCCCC(=O)NCC(=O)NC1C(C)OC(Nc2ncnc3nc[nH]c23)C(O)C1O (configuration not stated)	Lassa entry inh 0.0794µM, Marburg entry inh inconclusive (no result: CHX counter, Shiga toxin inh)
CCNC(=O)NC(=O)COC(=O)CCCSc1nc2ccccc2s1	Lassa entry inh inconclusive, Marburg entry inh inconclusive
COc1ccc(/C=C2\SC(=O)NC2=S)cc1OC	Marburg entry inh inconclusive
Cc1cccc(C(=O)NC(=S)Nc2cccc3nc(C)ccc23)c1	Lassa entry inh inconclusive
O=C(Nc1ccnn1C1CCN(C(=O)c2cnsn2)CC1)c1cccc(F)c1	CHX counter 18, Lassa entry inh inconclusive
COc1ccc(-c2cc(C(=O)NCC3CCCO3)c3cc(C)ccc3n2)cc1 (configuration not stated)	CHX counter 18.2, Marburg entry inh inconclusive
O=C(CSC1=NCCS1)Nc1nc2c(s1)CCCC2	CHX counter 39, Shiga toxin inh 99
CCOC(=O)N1CCN(C(=O)c2nn(-c3cc(OC)cc(OC)c3)c(=O)c3ccccc23)CC1	none (no result: Lassa entry inh)
COc1ccc2oc(=O)c(-c3nc(-c4cccs4)no3)cc2c1	none (no result: CHX counter, Shiga toxin inh, Marburg entry inh)
O=C1[C@H]2[C@H]3[C@H](O)[C@H](O)C/C(=N/OC[C@@H](O)COCc4ccco4)[C@@H]3CC[C@@H]2C(=O)N1C[C@@H]1CCCO1	none (no result: CHX counter, Lassa entry inh, Shiga toxin inh)
COc1ccc(C2=Nn3c(nnc3-c3ccc(OC)c(OC)c3)SC2)c(OC)c1	none (no result: Lassa entry inh, Marburg entry inh)
CC(=O)OCc1cnc(C)c2oc(=O)c(C(=O)Nc3ccc(F)cc3C)cc12	none (no result: CHX counter, Shiga toxin inh, Marburg entry inh)
COc1ccc2cc3cc(C(=O)NCCCN4CCc5ccccc5C4)sc3nc2c1	CHX counter 35, Lassa entry inh inconclusive, Shiga toxin inh 71, Marburg entry inh inconclusive
Cc1ccc(S(=O)(=O)N(C)C)cc1NC(=O)CN1C(=O)NC2(CCCCCCC2)C1=O	none
Cn1c(=O)n(C)c2cc(N3CCCCC3)c(NC(=O)c3ccccc3)cc21	none (no result: Lassa entry inh, Marburg entry inh)
FC(F)(F)c1ccc2c(c1)N(CCCN1CCN(CCCl)CC1)c1ccccc1S2	Lassa entry inh inconclusive, Marburg entry inh 20µM
CCOc1ccc(C(=O)COc2ccc(NC(C)=O)cc2)cc1	none
O=C(Nc1ccccc1)c1cccc(N2C(=O)C3C4C=CC(C4)C3C2=O)c1 (configuration not stated)	CHX counter 19, Marburg entry inh inconclusive
O=[N+]([O-])c1cccnc1S(=O)(=O)c1ccccc1	Lassa entry inh inconclusive, Marburg entry inh inconclusive
CCOc1ccccc1CNC(=O)CCCN1C(=O)CCn2nc(-c3cccn3C)cc21	none (no result: CHX counter, Shiga toxin inh, Marburg entry inh)
CCC(C)N1CC(=O)N2C(c3ccc(OC)cc3OC)c3[nH]c4ccccc4c3C[C@H]2C1=O (some centres not stated)	none (no result: Lassa entry inh, Marburg entry inh)
O=C(CSc1nnc(NC(=O)c2ccccc2)s1)NCC1CCCO1 (configuration not stated)	CHX counter 29.6, Shiga toxin inh 35.9
Cc1ccc(Nc2nc(N)nc(CCl)n2)cc1	CHX counter 75.3, Lassa entry inh inconclusive, Shiga toxin inh 96.0, Marburg entry inh inconclusive
COc1ccc(/C=N/OCC(=O)Nc2nc3ccccc3s2)cc1	CHX counter 34, Shiga toxin inh active
CC1(C)CC2CC(C)(CN2S(=O)(=O)c2ccc(C(=O)Nc3ccc(Cl)c(S(=O)(=O)N4CCOCC4)c3)cc2)C1 (configuration not stated)	Lassa entry inh inconclusive, Marburg entry inh 3.5µM
c1coc(CNc2nc(-c3cccs3)cs2)c1	CHX counter 33.2, Lassa entry inh inconclusive, Shiga toxin inh 89.7, Marburg entry inh inconclusive
CC(C)CNC(=O)[C@H](Cc1ccccc1)NC(=O)c1cccs1	none
Cc1cccnc1NC(=S)NCCc1ccccc1	CHX counter 37, Lassa entry inh inconclusive, Shiga toxin inh 70, Marburg entry inh inconclusive
CC1CCCN(C(=S)Nc2ccc(Nc3ccccc3)cc2)C1 (configuration not stated)	CHX counter 23.2, Lassa entry inh inconclusive, Shiga toxin inh 98.7
CC(=O)Nc1ccccc1OCc1nnc(-c2ccc(Cl)cc2)o1	CHX counter 28, Marburg entry inh inconclusive
CN(C)CCC(=O)N1c2ccccc2Sc2ccc(C(F)(F)F)cc21	none (no result: Lassa entry inh, Marburg entry inh)
